Measured values taken from PubChem BioAssay (NCATS).
For part of these data: Potency and affinity values are given separately. Calls of active or inactive are those of the source. A call without a number means that no potency is given here.

Experiments:
[1] = qHTS profiling of the MIPE4 collection as inhibitors of Plasmodium falciparum (DD2) proliferation (AID 743345); settings: P. falciparum Dd2 in erythrocytes, SYBR Green DNA, 72 h; at 28.5 µM (top of the series) unless noted
In short: (§1)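 Parasite DNA was quantified by SYBR Green I fluorescence (ex 485, em 535 nm) after overnight lysis in saponin/Triton buffer at room temperature. Cultures at 0.3% parasitemia and 2.5% hematocrit were first exposed to compound for 72 h at 37 C; signals were normalised to artemisinin (0.29 uM) and vehicle wells.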

[2] = qHTS profiling of the MIPE4 collection as inhibitors of Plasmodium falciparum (HB3) proliferation (AID 743347); settings: P. falciparum HB3 in erythrocytes, SYBR Green DNA, 72 h; at 28.5 µM (top of the series) unless noted
In short: as §1

[3] = Ebola virus entry assay, green fluorescence channel
[4] = Ebola virus entry assay, green channel fluorescence
[5] = Ebola virus entry assay, blue channel fluorescence
[6] = Ebola virus entry assay, green fluorescence channel; remark: listed apart in the source
[7] = Ebola virus entry assay, ratio channel readout
[8] = Ebola virus entry assay, blue channel fluorescence; remark: listed apart in the source
[9] = Ebola virus entry assay, ratio channel
[10] = Ebola virus entry assay, blue channel fluorescence; remark: listed apart in the source

For CC(=O)CC(c1ccccc1)c1c(O)c2ccccc2oc1=O (centres undefined), the parasite growth remaining, % of DMSO control (lower = more inhibition) [1] was 93.4%, the growth, % of control [2] was 84.4% and the efficacy [3] was -35.3% (inactive). The outcome [4] was “inactive”.

In the case of CCCCOC(=O)CC(CC(=O)OCCCC)(OC(C)=O)C(=O)OCCCC, the efficacy [3] is reported as 21.9% (inactive) and the outcome [4] is reported as “inactive”.

In the case of CN(CC1(C)CCCO1)S(=O)(=O)c1ccc(Cl)c(S(N)(=O)=O)c1 (centres undefined), the efficacy [3] is reported as -11% (inactive) and the outcome [4] is reported as “inactive”.

With CCOC(=O)C1=C(COCCN)NC(C)=C(C(=O)OC)C1c1ccccc1Cl (centres undefined) the outcome [5] was “inactive”, the outcome [6] was “inactive” and the outcome [7] was “inactive”.

For Cc1ccc(Nc2nccc(N(C)c3ccc4c(C)n(C)nc4c3)n2)cc1S(N)(=O)=O, the efficacy [3] was 37.4% (inactive) and the outcome [4] was “inactive”.

For O=C(Cn1ccnc1[N+](=O)[O-])NCc1ccccc1, the efficacy [3] was -10.1% (inactive) and the outcome [4] was “inactive”.

In the case of O=C(c1ccccc1)c1ccccc1, the efficacy [3] is reported as 10.2% (inactive) and the outcome [4] is reported as “inactive”.

In the case of NCCc1ccn[nH]1, the efficacy [3] is reported as 19.8% (inactive) and the outcome [4] is reported as “inactive”.

In the case of COc1ccc(/C=N/NC(=O)c2ccncc2)cc1OC, the efficacy [3] is reported as 14.8% (inactive) and the outcome [4] is reported as “inactive”.

For COP(=O)(OC)OC(c1ccc(Cl)cc1)P(=O)(OC)OC (centres undefined), the efficacy [3] was -15.4% (inactive) and the outcome [4] was “inactive”.

For CC(=O)N(c1onc(C)c1C)S(=O)(=O)c1ccc(N)cc1, the efficacy [3] was -8.94% (inactive) and the outcome [4] was “inactive”.

For O=C(CS(=O)Cc1ccco1)NC/C=C\COc1cc(CN2CCCCC2)ccn1 (centres undefined), the efficacy [3] was 29.8% (inactive) and the outcome [4] was “inactive”.

With C=CCc1ccc(O)c(OC)c1 the efficacy [3] was 23.7% (inactive) and the outcome [4] was “inactive”.

With O=c1cc[nH]c(=S)[nH]1 the efficacy [3] was 12.4% (inactive) and the outcome [4] was “inactive”.

In the case of COc1ccc2[nH]cc(CCNC(C)=O)c2c1, the efficacy [3] is reported as -12.3% (inactive) and the outcome [4] is reported as “inactive”.

With Cc1ccc(C(=O)C(C)CN2CCCCC2)cc1 (centres undefined) the efficacy [3] was -18.5% (inactive) and the outcome [4] was “inactive”.

In the case of CCCCC(CC)CNC(=O)CC(C)OC(=O)CCC(=O)O (centres undefined), the efficacy [3] is reported as 12.2% (inactive) and the outcome [4] is reported as “inactive”.

For CN1C(=O)CCS(=O)(=O)C1c1ccc(Cl)cc1 (centres undefined), the parasite growth remaining, % of DMSO control (lower = more inhibition) [1] was 91.5%, the growth, % of control [2] was 109% and the efficacy [3] was 19.9% (inactive). For the same compound, the outcome [4] was “inactive”.

With CCN(CC)CC#CCOC(=O)C(O)(c1ccccc1)C1CCCCC1 (centres undefined) the outcome [5] was “inactive”, the outcome [6] was “inactive” and the outcome [7] was “inactive”.

In the case of O=C(O)Cc1sc(-c2ccccc2)nc1-c1ccc(Cl)cc1, the efficacy [3] is reported as -17.4% (inactive) and the outcome [4] is reported as “inactive”.

For CCS(=O)(=O)c1ccc(OC)c(C(=O)OC)c1, the efficacy [3] was 18.9% (inactive) and the outcome [4] was “inactive”.

With CCCc1ccc(OCC(=O)N2CCN(C(=O)COc3ccc(CCC)cc3OC)CC2)c(OC)c1 the efficacy [3] was 12.4% (inactive) and the outcome [4] was “inactive”.

In the case of CC(C)OC(=O)OCOP(=O)(CO[C@H](C)Cn1cnc2c(N)ncnc21)OCOC(=O)OC(C)C, the parasite growth remaining, % of DMSO control (lower = more inhibition) [1] is reported as 79.8%, the growth, % of control [2] is reported as 345% and the efficacy [3] is reported as -18.7% (inactive). For the same compound, the outcome [4] was “inactive”.

With CC(=O)O[C@H]1C(=O)[C@@]2(C)[C@H]([C@H](OC(=O)c3ccccc3)[C@]3(O)C[C@H](OC(=O)[C@H](O)[C@@H](NC(=O)c4ccccc4)c4ccccc4)C(C)=C1C3(C)C)[C@]1(OC(C)=O)CO[C@@H]1C[C@@H]2O the outcome [5] was “inactive”, the outcome [6] was “inactive” and the outcome [7] was “inactive”.

In the case of CCn1cc(C(=O)O)c(=O)c2cc(F)c(N3CCNC(C)C3)c(F)c21 (centres undefined), the outcome [5] is reported as “inactive”, the outcome [6] is reported as “inactive” and the outcome [7] is reported as “inactive”. For the same compound, the outcome [8] was “inactive”, the outcome [9] was “inactive” and the outcome [4] was “inactive”. For the same compound, the outcome [10] was “inactive”.

In the case of Nc1ncn([C@H]2C[C@H](O)[C@@H](CO)O2)c(=O)n1, the outcome [5] is reported as “inactive”, the outcome [6] is reported as “inactive” and the outcome [7] is reported as “inactive”. For the same compound, the outcome [8] was “inactive”, the outcome [9] was “inactive” and the outcome [4] was “inactive”. The outcome [10] was “inactive”.

With COc1cc(NS(C)(=O)=O)ccc1Nc1c2ccccc2nc2ccccc12 the outcome [5] was “inactive”, the outcome [6] was “inactive” and the outcome [7] was “inactive”.

In the case of CN1CCN(C(c2ccccc2)c2ccc(Cl)cc2)CC1 (centres undefined), the AC50 [5] is reported as 12.6 µM (active), the outcome [6] is reported as “inactive” and the outcome [7] is reported as “inactive”.

In the case of CCc1cc(C(N)=S)ccn1, the outcome [5] is reported as “inactive”, the outcome [6] is reported as “inactive” and the outcome [7] is reported as “inactive”. The outcome [8] was “inactive”, the outcome [9] was “inactive” and the outcome [4] was “inactive”. For the same compound, the outcome [10] was “inactive”.

With CN(C)CCOc1ccc(/C(=C(/CCCl)c2ccccc2)c2ccccc2)cc1 the AC50 [5] was 4.47 µM (active), the outcome [6] was “inactive” and the outcome [7] was “inactive”.

With CO[C@H]1C=CO[C@@]2(C)Oc3c(C)c(O)c4c(O)c(c(/C=N/N5CCN(C6CCCC6)CC5)c(O)c4c3C2=O)NC(=O)/C(C)=C\C=C[C@H](C)[C@H](O)[C@@H](C)[C@@H](O)[C@@H](C)[C@H](OC(C)=O)[C@@H]1C the outcome [5] was “inactive”, the outcome [6] was “inactive” and the outcome [7] was “inactive”.

For CNCCC=C1c2ccccc2CCc2ccccc21, the AC50 [5] was 8.91 µM (active), the outcome [6] was “inactive” and the AC50 [7] was 7.95 µM (active).

In the case of O=C(OC1C[C@@H]2CC3C[C@H](C1)N2CC3=O)c1c[nH]c2ccccc12 (some centres undefined), the outcome [5] is reported as “inactive”, the outcome [6] is reported as “inactive” and the outcome [7] is reported as “inactive”.

For O=C(O[C@H]1CN2CCC1CC2)N1CCc2ccccc2[C@@H]1c1ccccc1, the AC50 [5] was 10 µM (active), the outcome [6] was “inactive” and the AC50 [7] was 7.95 µM (active).
